This is a sample that favours compounds with a hit; in the whole collection about 11% have one here.
HP1b chromo inh: HTS for Inhibitors of HP1-beta Chromodomain Interactions with Methylated Histone Tails; Chromobox protein homolog 1 (Homo sapiens), P83916; AlphaScreen HP1-beta / biotin-H3K9me3 peptide binding; actives 0.56% (n = 390,000); AID 540317, 2011; Potency, µM (top dose mostly 114 µM), most hits filed as inhibitors; note: nearly all actives have a fitted effect of over 70% in size
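Compound inhibition of the preformed complex between 50 nM HP1-beta and 50 nM biotinylated H3K9me3 peptide was read by AlphaScreen. Buffer was PBS pH 7.4 with 0.01% Tween-20. Incubations ran 30 min at room temperature, with 10 ug/mL donor/acceptor beads.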
G9a inh: qHTS Assay for Inhibitors of Histone Lysine Methyltransferase G9a; Potency, µM (highest dose often 102 µM), hits mostly inhibitors; actives 8.8% (n = 350,000); G9a H3K9 monomethylation, AlphaScreen, 2 h; AID 504332, 2011; note: nearly all actives have a fitted effect of over 75% in size
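AlphaScreen read-out: biotin-H3K9 peptide (500 nM) methylation by 20 nM enzyme with 20 uM SAM, 2 h at room temperature after 15 min compound preincubation; anti-monomethyl H3K9 antibody plus donor/acceptor beads, 10 min dark.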
L3MBTL1 block: qHTS Assay for the Inhibitors of L3MBTL1 | Lethal(3)malignant brain tumor-like protein 1 (Homo sapiens), Q9Y468 | AlphaScreen L3MBTL1–H3K9me1 peptide binding | Potency, µM (highest dose often 57.1 µM), most hits filed as inhibitors | actives 0.66% (n = 230,000); note: nearly all actives have a fitted effect of over 60% in size
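Displacement of a biotinylated histone H3(1-15) peptide monomethylated at Lys9 (75 nM) from L3MBTL1 (50 nM) was measured by AlphaScreen after a 30 min room-temperature compound incubation; cefsulodin titration served as intraplate control.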
BAZ2B block: qHTS Assay for Inhibitors of BAZ2B; AID 504333, 2011; AlphaScreen BAZ2B-H3K14Ac peptide displacement; Potency, µM (doses to about 114 µM), most hits filed as inhibitors; actives 4.4% (n = 360,000); Bromodomain adjacent to zinc finger domain protein 2B (Homo sapiens), Q9UIF8; note: nearly all actives have a fitted effect of over 60% in size
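Complex of BAZ2B and biotin-H3K14Ac (50 nM apiece) forms over 30 min at RT, then faces library compounds up to 110 uM for another 30 min; AlphaScreen beads added, 20 min dark incubation, luminescence read.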
PI5P4K alpha inh: qHTS for Inhibitors of phosphatidylinositol 5-phosphate 4-kinase (PI5P4K); actives 1.2% (n = 330,000); AID 652105, 2013; PI5P4Kalpha enzyme, ADP-Glo luminescence, 60 min; active compounds read low; max response, %; Phosphatidylinositol 5-phosphate 4-kinase type-2 alpha (Homo sapiens), P48426; active = max response of -50% or lower; inconclusive = between -30% and -50%; inactive = -30% or higher; note: value at the top dose of about 77 µM
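Enzyme plus substrate dispensed, test compounds pinned in, then ATP (5 microM final) added. After 60 min at RT, ADP-Glo reagent 1 for 45 min and reagent 2 for 30 min preceded luminescence imaging.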
JMJD2A Tudor: qHTS Assay for Inhibitors of JMJD2A-Tudor Domain | AlphaScreen JMJD2A-Tudor / H3K4me3 peptide binding | Potency, µM (series often up to 114 µM), actives largely listed as inhibitors | actives 4.4% (n = 390,000) | AID 504339, 2011; note: nearly all actives have a fitted effect of over 50% in size
Target sequence (O75164 whole entry, looked up, the tested form may be a part): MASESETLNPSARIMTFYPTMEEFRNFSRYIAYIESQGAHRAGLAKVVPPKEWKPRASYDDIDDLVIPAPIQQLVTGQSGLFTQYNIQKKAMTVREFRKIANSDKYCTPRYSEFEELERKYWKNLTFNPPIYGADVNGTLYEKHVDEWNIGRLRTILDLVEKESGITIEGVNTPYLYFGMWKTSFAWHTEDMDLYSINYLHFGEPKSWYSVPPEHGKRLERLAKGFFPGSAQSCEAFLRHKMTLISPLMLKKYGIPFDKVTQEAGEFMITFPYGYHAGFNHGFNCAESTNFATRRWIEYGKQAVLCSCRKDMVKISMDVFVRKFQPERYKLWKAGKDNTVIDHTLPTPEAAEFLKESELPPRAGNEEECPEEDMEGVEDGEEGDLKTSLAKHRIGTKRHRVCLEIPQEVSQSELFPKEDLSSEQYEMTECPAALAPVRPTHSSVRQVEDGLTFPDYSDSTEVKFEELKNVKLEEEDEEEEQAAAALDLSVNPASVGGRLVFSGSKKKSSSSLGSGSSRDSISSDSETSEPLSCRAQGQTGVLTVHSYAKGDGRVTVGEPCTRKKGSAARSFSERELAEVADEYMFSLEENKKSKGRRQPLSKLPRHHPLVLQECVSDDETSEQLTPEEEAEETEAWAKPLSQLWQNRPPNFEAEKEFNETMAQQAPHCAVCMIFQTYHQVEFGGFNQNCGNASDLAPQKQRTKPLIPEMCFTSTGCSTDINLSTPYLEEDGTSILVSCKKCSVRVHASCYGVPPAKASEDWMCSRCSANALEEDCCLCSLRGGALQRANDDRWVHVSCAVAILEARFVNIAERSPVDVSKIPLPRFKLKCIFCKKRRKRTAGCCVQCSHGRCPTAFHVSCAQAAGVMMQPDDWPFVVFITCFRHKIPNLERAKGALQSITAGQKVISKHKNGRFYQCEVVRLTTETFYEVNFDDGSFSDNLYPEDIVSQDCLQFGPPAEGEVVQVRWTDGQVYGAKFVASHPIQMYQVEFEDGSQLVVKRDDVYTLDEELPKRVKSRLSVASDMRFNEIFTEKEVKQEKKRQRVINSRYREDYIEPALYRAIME
A number is an active result; – = inactive; ? = inconclusive; · = no result given; ! = repeats disagree; [ ] = remark or other dose. Unless noted, calls come from the whole dose curve; as a rule, active = well fitted inhibition curve with a large enough effect; inconclusive = small, poorly fitted or top-dose-only effect; inactive = no such curve, though single readings can be large or run the other way.

SMILES | HP1b chromo inh | G9a inh | L3MBTL1 block | BAZ2B block | PI5P4K alpha inh | JMJD2A Tudor
O=C(CCC1N=C2c3ccccc3N=C(SCc3cccc(Cl)c3)N2C1=O)N1CCN(c2ccccc2)CC1 (stereo unspecified) | – | ? | · | – | · | –
COc1cccc(-n2c(CN3CCOCC3)nc3ccc([N+](=O)[O-])cc3c2=O)c1 | – | 45µM | · | – | – | –
CC(C)c1ccc(N2C(=O)CC(=O)NC2=O)cc1 | – | – | · | – | – | –
CC(=O)OCC1=C(C(=O)O)N2C(=O)[C@@H](N)[C@@H]2SC1 | · | –[5.15 µM] | · | · | · | ·
O=C(NCCSc1c(-c2ccccc2)[nH]c2ccccc12)c1ccc(S(=O)(=O)N2CCOCC2)cc1 | – | ? | · | – | · | –
CCN(CC)C(=O)c1ccc(NC(=O)c2cccc(S(=O)(=O)N3CCN(Cc4ccccc4)CC3)c2)cc1 | – | –[12.7 µM] | – | – | – | –
CC(C)(C)OC(=O)N1CC[C@H]1COc1cnc[c]([Sn]([CH3])([CH3])[CH3])c1 | · | –[12.7 µM] | · | · | · | ·
COc1ccc(C(C)=O)cc1Cc1c(O)[nH]c(=S)[nH]c1=O | – | 8.9µM | · | – | – | ?
C#C[C@]1(O)CCC2C3CCC4=C/C(=N/OCC(=O)NC(C)C(=O)NC(CCSC)C(=O)O)CC[C@]4(C)C3CC[C@@]21C (stereo partly specified) | – | 56.2µM | · | – | – | –
COc1cccc(CCNCc2cccc(C(F)(F)F)c2)c1 | ? | 10µM | – | 56µM | – | 2.5µM
O=C(Nc1ccc(Br)cc1)c1cc(Br)cc(Br)c1O | · | – | · | · | · | ·
CC(=O)[C@@H]1CC[C@H]2[C@@H]3CC[C@@H]4CC(=O)CC[C@]4(C)[C@H]3CC[C@]12C | · | – | · | · | · | ·
O=C(O)c1c[nH]c2ccc(S(=O)(=O)N(CCCl)CCCl)cc12 | – | 18µM | · | – | – | –
Cc1cc(C)cc(N2C(=O)NC(=O)/C(=C\C=C\c3ccco3)C2=O)c1 | ? | 11µM | ? | ? | – | ?
COc1ccc(N2C(=O)NC(=O)/C(=C\c3ccccc3[N+](=O)[O-])C2=O)cc1 | – | 8.9µM | – | – | – | –
COc1ccc(OCC(=O)N2CCN(Cc3c[nH]c4ccccc34)CC2)cc1 | ? | 3.5µM | – | · | – | 3.5µM
Nc1c(C(=O)Nc2ccc(F)c(Cl)c2)sc2nc3c(cc12)N1CCC3CC1 | – | 8.9µM | · | – | · | ?
CCCCCC[C@H]1C(=O)O[C@H](C)[C@H](NC(=O)c2cccc(NC=O)c2O)C(=O)O[C@@H](C)[C@H]1OC(=O)CC(C)C | · | –[21.5 µM] | · | · | · | ·
CN(C)c1ccc(NC(=O)c2sc3nc4c(cc3c2N)N2CCC4CC2)cc1 | – | 5µM | · | ? | · | –
O=C1NC(=O)N(C2CCCCC2)C(=O)C1C1c2ccccc2C(=O)N1Cc1ccccc1 (stereo unspecified) | – | 56µM | – | – | – | –
CS(=O)(=O)NNP(=O)(NNS(C)(=O)=O)NC(=O)c1ccccc1 | – | 56µM | – | – | – | –
O=c1[nH]c(=O)n(CCC2=CCCCC2)c(O)c1/C=N/Nc1cccc2ccccc12 | 32µM | 1.8µM | · | ? | -65 | –[11.4 µM]
CC(C)(C)c1ccc(C(=O)Nc2ccc3nc(SCC(=O)N4CCCC4)sc3c2)cc1 | – | – | · | – | · | –
Nc1c(Br)cc(Br)cc1CNC1CCC(O)CC1 (stereo unspecified) | – | –[12.7 µM] | – | – | – | –
Cc1cccnc1 | – | –[0.501 µM] | – | – | – | –
SMILES | HP1b chromo inh | G9a inh | L3MBTL1 block | BAZ2B block | PI5P4K alpha inh | JMJD2A Tudor
O=C1NC(=O)N(CCC2=CCCCC2)C(=O)/C1=C/c1ccc(O)cc1 | – | ? | – | – | ? | –
C[N+](C)(C)CC#CCN1CCCC1=O | – | 0.63µM | · | · | – | ?
Cc1nn(C)c(C)c1-c1cccc2c1CCC(N(C)C)C2 (stereo unspecified) | · | – | · | · | · | ·
CCC(=NC(C)c1ccccc1)c1c(O)[nH]c(=O)[nH]c1=O (stereo unspecified) | – | · | · | – | – | –
CC(=O)O[C@H]1CCC2C3CCC4=CC(=O)CCC4=C3C=C[C@@]21C (stereo partly specified) | ? | 45µM | · | – | – | ?
CN1CCCC1c1cccnc1 (stereo unspecified) | – | · | · | · | – | –
CN1CC(C(=O)c2ccc(Cl)cc2)C(c2ccc(N(C)C)cc2)C1 (stereo unspecified) | – | 35µM | ? | 35µM | – | 50µM
Nc1ccc(CCN2CCCC2)cc1 | – | 40µM | · | – | – | –
c1cc(CNCCc2ccc3c(c2)OCO3)ccn1 | ? | –[0.501 µM] | –[2.29 µM] | 56µM | – | 8.9µM
Cc1c(N)cccc1N | – | –[0.501 µM] | – | – | – | –
OCC(O)Cc1ccc2c(c1)OCO2 (stereo unspecified) | · | –[2.33 µM] | · | · | · | ·
C[n+]1c(-c2ccccc2)c2cc(N)ccc2c2ccc(N)cc21 | – | ? | · | 40µM | – | ?
Cc1ccc(S(=O)(=O)n2[nH]c(=O)cc2NC(=O)c2cccs2)cc1 | · | ? | – | – | · | ·
COc1ccc2[nH]c(C)c(CCNCc3cc(OC)c(OC)c(OC)c3)c2c1 | ? | 22µM | – | 79µM | – | 2.8µM
O=C(O)c1ccccc1-c1ccc(C=C2C(=O)N(c3ccccc3)C(=S)N(c3ccccc3)C2=O)o1 | – | –[0.501 µM] | –[2.29 µM] | 71µM | ? | 50µM
Cc1nc2ccc(P(=O)(O)O)cc2s1 | · | 44.7µM | – | ? | · | ·
Cc1c2ccncc2c(C)c2c1[nH]c1ccccc12 | – | 21µM! | – | 56µM | – | –
C[C@@]12CCC(=O)C=C1C=C[C@H]1[C@H]3CC[C@](O)(CCC(=O)O)[C@]3(C)CC[C@@H]12 | · | –[21.5 µM] | · | · | · | ·
O=C(NCc1c(-n2cccc2)sc2c1CCCC2)Nc1cccc(C(F)(F)F)c1 | – | – | · | – | · | –
CCCc1nnc(NC(=O)CCC(=O)N2CCN(CCOC(c3ccccc3)c3ccccc3)CC2)s1 | – | – | – | – | – | –
Cc1cccc(C(=O)Nc2ccc(Cl)cc2C(=O)c2ccccc2)c1 | – | – | – | – | · | –
CCSc1nnc(NC(=O)c2cccn(Cc3ccc(Cl)cc3)c2=O)s1 | – | – | · | – | · | –
CN1C(=O)NC(=O)/C(=C/c2ccc([N+](=O)[O-])o2)C1=O | 50µM | · | 25µM | 50µM | -82 | 22µM
O=c1[nH]c(=O)n(CC2CCCO2)c(O)c1/C=C1\C=Nc2ccccc21 (stereo unspecified) | – | 1.26µM | – | – | – | –
CCCCC/C=C\C/C=C\C/C=C\C/C=C\CCCC(=O)N[C@H](C)CO | · | – | · | · | · | ·
SMILES | HP1b chromo inh | G9a inh | L3MBTL1 block | BAZ2B block | PI5P4K alpha inh | JMJD2A Tudor
c1cc2c(cc1CCNC1C3CC4CC(C3)CC1C4)OCO2 (stereo unspecified) | – | 25µM | – | ? | · | 4µM
O=C(/C=C/c1ccccc1)NC(=S)N1C[C@H]2C[C@H](C1)c1cccc(=O)n1C2 | – | 32µM | – | – | – | –
COP(=S)(OC)SCN1C(=O)c2ccccc2C1=O | – | 16µM | – | – | ? | –
Clc1ccccc1-c1cncnc1NCCc1cnc[nH]1 | · | –[0.501 µM] | · | · | · | ·
O=C1NC(=S)NC(=O)C12C(c1ccccc1)NC(=S)NC2c1ccccc1 (stereo unspecified) | – | ? | – | – | – | –
OC(Cn1cncn1)(Cn1cncn1)c1ccc(F)cc1F | – | –[2.33 µM] | · | · | – | –
